Data on six molecules can be found in PubChem BioAssay (NCATS).

Records with an inconclusive call do not appear. Activity calls are given as the source filed them. Unless noted, calls come from the whole dose curve; as a rule, active = well fitted curve in the direction sought with a large enough effect; inconclusive = small, poorly fitted or top-dose-only effect, or another doubt; inactive = no such curve, though single readings can be large; an effect the other way counts as inactive or inconclusive.

Experiment [1] has as its target Cytochrome P450 3A4 (Homo sapiens) (UniProt P08684). Kind of experiment: qHTS Assay for Inhibitors and Substrates of Cytochrome P450 3A4 (AID 884). Note: nearly all actives have a fitted effect of over 50% in size. Note: potency is the fitted concentration of half-maximal effect. The gist of the method:
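Luminescent readout of luciferin produced by CYP3A4 (20 nM) dealkylation of Luciferin-PPXE, 25 uM (its KM). NADPH-driven reaction ran 60 min at RT after 10 min compound preincubation; data scaled to 57 uM ketoconazole as 100% inhibition.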

Experiment [2] shares this target. The experiment in a line: qHTS Assay for Activators of Cytochrome P450 3A4 (AID 885). Note: nearly all actives have a fitted effect of over 65% in size. The gist of the method: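 Human CYP3A4 dealkylates Luciferin-PPXE to luciferin, which luciferase detection converts to light. Substrate was at its KM (25uM), buffer 200mM KPO4, reaction 60 min at RT.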
Experiment [3] in a line: Confirmation and Secondary Assay for Modulators of Hemoglobin Beta Chain Splicing at IVS2 654 locus (AID 910).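 Note: HeLa cells stably carrying EGFP split by mutant beta-globin IVS2-654 intron; % of control where 0% means no effect.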 The gist of the method:
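HeLa cells stably expressing EGFP interrupted by β-globin IVS2-654 intron, seeded overnight in Opti-MEM/2% FCS, then treated 2 days at 37 °C. Restored splicing read as total peak GFP intensity per well by laser scanning cytometry (488 nm excitation, 500–520 nm emission); 500 nM antisense PNA as control.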

Experiment [4] can be described thus: qHTS Assay for Lipid Storage Modulators (AID 1519; calls by dose curve; for activity change, negative = inhibition: % is set by controls: 0 for no effect and ±100 for the full control effect). The conditions noted are these: Drosophila S3 cells, BODIPY lipid droplet/cell ratio, laser cytometry, cells loaded with oleic acid; for activity change, negative = inhibition: at 57.5 µM (top of the series). Summed up:
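Cells seeded at 5,000 per well were treated with compounds over a concentration series and loaded with oleic acid (400 uM, as added). Lipid droplet fluorescence (488 nm excitation, 500-530 nm channel) was read by laser-scanning cytometry and normalized to 20 uM Triacsin C.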

For experiment [5], the target named is Ubiquitin carboxyl-terminal hydrolase 1 (Homo sapiens) (UniProt O94782). Kind of experiment: Inhibitors of USP1/UAF1: Pilot qHTS (AID 504865).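 For activity change, negative = inhibition: rhodamine fluorescence freed from ubiquitin-rhodamine substrate followed over time; top concentration of the series differs between compounds; % is set by controls: 0 for no effect and ±100 for the full control effect.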 Note: nearly all actives have a fitted effect of over 35% in size. Note: potency is the fitted concentration of half-maximal effect. Summed up:
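In 50mM HEPES pH 7.8 containing 0.5mM EDTA, 1mM TCEP, 0.1 mg/ml BSA and 0.01% Tween-20, 1nM USP1/UAF1 is exposed to compound for 15 min, then Ub-Rho (150nM final) is added and fluorescence is read over time.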

The target in experiment [6] is Rap guanine nucleotide exchange factor 3 (Homo sapiens) (UniProt O95398). Kind of experiment: Confirmatory qHTS for antagonist of cAMP-regulated guanine nucleotide exchange factor 3 (EPAC1) (AID 1645880).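 For activity, negative = inhibition: plate controls were DMSO only for no effect and full effect of the ATA control for full effect.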 Note: nearly all actives have a fitted effect of over 55% in size. Note: potency is the fitted concentration of half-maximal effect. Summed up:
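Released BODIPY-GDP fluoresces less than Rap1-bound BODIPY-GDP; the signal is followed at 480/540 nm at 5-min intervals over 30 min, after 5 min at room temperature. Reactions contain 100 nM EPAC1, 250 nM RAP1B-BODIPY-GDP and 50 uM GDP; results are normalized to ATA and DMSO.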

The target is the same in experiment [7]. Kind of experiment: Confirmatory qHTS for agonist of cAMP-regulated guanine nucleotide exchange factor 3 (EPAC1) (AID 1645881).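 Note: EPAC1 catalysed release of BODIPY-GDP from Rap1B seen as fluorescence loss; 100% = effect of cAMP agonist control; nearly all actives have a fitted effect of over 75% in size.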
In experiment [8] the target is Rap guanine nucleotide exchange factor 4 (Homo sapiens) (UniProt Q8WZA2). The experiment in a line: Confirmatory qHTS for agonist of cAMP-regulated guanine nucleotide exchange factor 4 (EPAC2) (AID 1645884).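 Note: nucleotide exchange releases bodipy-GDP from Rap1 and this lowers its fluorescence; % is set by controls: 0 for no effect and ±100 for the full control effect; nearly all actives have a fitted effect of over 65% in size.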
Experiment [9] has the same target. Kind of experiment: Confirmatory qHTS for antagonist of cAMP-regulated guanine nucleotide exchange factor 4 (EPAC2) (AID 1645885). Note: % is set by controls: 0 for no effect and ±100 for the full control effect; nearly all actives have a fitted effect of over 25% in size.
The target in experiment [10] is Lysosomal acid glucosylceramidase (Homo sapiens) (UniProt P04062). The experiment in a line: Glucocerebrosidase-p2 (AID 348; in the data active = potency below about 10 µM; note: potency is the fitted concentration of half-maximal effect). The conditions noted are these: purified GBA, blue fluorogenic substrate, 40 min. Summed up: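 Normal human glucocerebrosidase (0.2 nM) with blue fluorogenic substrate (80 uM final) in citrate/phosphate pH 5.9 with 10mM sodium taurocholate, 0.01% tween-20; 40 min RT, NaOH/glycine stop; fluorescence Ex 365/Em 440; AC50 from a titration from 0.6 nM upwards.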

Experiment [11] can be described thus: AP1 Signaling Pathway (AID 357; active = well fitted curve in either direction with a large enough effect, not every such curve was filed as active;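 note: ME-180 reporter cells stimulated with EGF at its EC50 level; % is set by controls: 0 for no effect and ±100 for the full control effect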). The conditions noted are these: ME-180 AP-1-bla reporter, EGF-induced, beta-lactamase ratio, 5 h; at 7.69 µM (top of the series) unless noted. Summed up:
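In this screen, ME-180 cells in Opti-MEM with 0.5% dialyzed FBS received EC50 EGF and compound titrations for 5 h. AP-1 reporter beta-lactamase was detected via CCF4 ratio, giving AC50 for positive and negative modulators.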

The target in experiment [12] is Cytochrome P450 1A2 (Homo sapiens) (UniProt P05177). The experiment in a line: p450-cyp1a2 (AID 410; calls by dose curve; note: potency is the fitted concentration of half-maximal effect). Summed up: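 20nM CYP1A2, 100uM Luciferin-ME (=Km), 100mM KPO4; cpd 10 min RT; +NADPH regen, 60 min RT; stop/detect 20 min; luminescence. Normalized to furafylline 57 uM = full inhibition.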
Experiment [13] is described as follows: Stat Signaling Pathway (AID 446; active = well fitted curve in either direction with a large enough effect, not every such curve was filed as active;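 note: ME-180 cervical cancer cells given 40 pM IL-6 alongside compound; SIE-controlled beta-lactamase reporter measured as 460/530 nm FRET emission ratio; % is set by controls: 0 for no effect and ±100 for the full control effect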). The conditions noted are these: ME-180 (cervical carcinoma) SIE beta-lactamase reporter, IL-6 stimulated, 5 h; at 7.69 µM (top of the series) unless noted. The gist of the method: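 Normalization used AC90 stimulation (300 pM IL-6) and AC90 inhibition (125 nM pan-JAK inhibitor at 40 pM IL-6). The underlying signal is SIE-driven beta-lactamase in ME-180 cells after 5 h IL-6 exposure with compound.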

Experiment [14] has as its target Glucocorticoid receptor (Homo sapiens) (UniProt P04150). The experiment in a line: GR-GFP Redistribution (AID 450;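 active = compounds whose dose series gives a full or clear partial fitted curve of increased nuclear translocation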; note: potency is the fitted concentration of half-maximal effect). The conditions noted are these: U2OS GR-GFP nuclear translocation, laser cytometry, 2 h.
Experiment [15] has the same target. The experiment in a line: GR-EFC Redistribution (AID 451; calls by dose curve; note: potency is the fitted concentration of half-maximal effect). The note with it: CHO-K1 GR-EFC translocation, beta-gal luminescence, 2 h. The gist of the method: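 CHO-K1 cells expressing nuclear EA and GR-ED fragments of b-gal; compounds titrated up to 46 uM final, 2 h at 37 C. GR nuclear translocation read as complemented b-gal luminescence after 1 h RT detection.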

Experiment [16] can be described thus: Confirmation and Secondary Assay for Modulators of Hemoglobin Beta Chain Splicing at IVS2 705 locus (AID 930).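 Note: HeLa cells stably expressing the EGFP-705 splicing reporter; GFP fluorescence per well restored by corrected splicing of the IVS2-705 intron in EGFP; % of control where 0% means no effect.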 Summed up:
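First, HeLa EGFP-705 cells are seeded at 500/well in Optimem with 2% FCS and left overnight. Next, compound or DMSO is added for 2 days. Finally wells are laser-scanned and total peak GFP intensity scored.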

Experiment [17] concerns the target DNA dC->dU-editing enzyme APOBEC-3G (Homo sapiens) (UniProt Q9HC16). Kind of experiment: qHTS for inhibitors of Vif-A3G interactions: Validation (AID 588379). Note: 0% is about no effect. The gist of the method:
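Yellow fluorescence (Ex 488, Em 500-530) of Vif-coexpressing HeLa A3G-eYFP cells, scanned by Acumen cytometer, reports blocked A3G degradation. Cells plated at 700/well overnight at 37 deg C before compound addition, then a further overnight compound incubation at 37 deg C.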

[18] abbreviates: measured here: cell count channel max response.
[19] abbreviates: measured here: lipid channel max response.

Chain of Rap guanine nucleotide exchange factor 4 (Homo sapiens) (Q8WZA2 whole entry, looked up): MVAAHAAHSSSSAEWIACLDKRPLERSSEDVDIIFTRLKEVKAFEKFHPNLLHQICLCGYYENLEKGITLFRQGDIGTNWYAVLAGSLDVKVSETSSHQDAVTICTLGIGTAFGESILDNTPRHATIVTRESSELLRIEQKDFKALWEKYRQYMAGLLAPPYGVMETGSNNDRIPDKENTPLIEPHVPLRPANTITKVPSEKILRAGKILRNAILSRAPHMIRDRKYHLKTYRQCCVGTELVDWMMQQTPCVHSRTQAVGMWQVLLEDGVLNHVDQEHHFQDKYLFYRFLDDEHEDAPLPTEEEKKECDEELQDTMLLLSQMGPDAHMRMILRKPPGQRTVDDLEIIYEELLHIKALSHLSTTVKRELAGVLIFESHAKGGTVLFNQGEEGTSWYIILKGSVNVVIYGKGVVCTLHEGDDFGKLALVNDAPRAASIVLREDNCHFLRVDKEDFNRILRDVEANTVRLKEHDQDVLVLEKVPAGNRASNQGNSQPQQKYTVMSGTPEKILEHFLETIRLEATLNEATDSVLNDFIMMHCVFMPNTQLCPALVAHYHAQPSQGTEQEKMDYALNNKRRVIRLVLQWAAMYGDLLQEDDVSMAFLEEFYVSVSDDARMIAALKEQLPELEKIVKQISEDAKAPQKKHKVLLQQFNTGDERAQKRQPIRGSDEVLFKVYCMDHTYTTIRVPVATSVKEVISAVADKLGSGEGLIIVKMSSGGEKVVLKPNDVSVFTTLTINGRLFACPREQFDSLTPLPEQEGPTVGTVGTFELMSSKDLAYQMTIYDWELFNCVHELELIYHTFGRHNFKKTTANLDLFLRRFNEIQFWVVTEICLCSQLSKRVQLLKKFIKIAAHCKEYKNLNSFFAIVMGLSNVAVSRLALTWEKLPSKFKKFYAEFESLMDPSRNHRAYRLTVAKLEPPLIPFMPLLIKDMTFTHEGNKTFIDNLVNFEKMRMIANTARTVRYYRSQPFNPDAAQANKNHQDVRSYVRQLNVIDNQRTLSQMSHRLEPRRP
Chain of Cytochrome P450 3A4 (Homo sapiens) (P08684 whole entry, looked up): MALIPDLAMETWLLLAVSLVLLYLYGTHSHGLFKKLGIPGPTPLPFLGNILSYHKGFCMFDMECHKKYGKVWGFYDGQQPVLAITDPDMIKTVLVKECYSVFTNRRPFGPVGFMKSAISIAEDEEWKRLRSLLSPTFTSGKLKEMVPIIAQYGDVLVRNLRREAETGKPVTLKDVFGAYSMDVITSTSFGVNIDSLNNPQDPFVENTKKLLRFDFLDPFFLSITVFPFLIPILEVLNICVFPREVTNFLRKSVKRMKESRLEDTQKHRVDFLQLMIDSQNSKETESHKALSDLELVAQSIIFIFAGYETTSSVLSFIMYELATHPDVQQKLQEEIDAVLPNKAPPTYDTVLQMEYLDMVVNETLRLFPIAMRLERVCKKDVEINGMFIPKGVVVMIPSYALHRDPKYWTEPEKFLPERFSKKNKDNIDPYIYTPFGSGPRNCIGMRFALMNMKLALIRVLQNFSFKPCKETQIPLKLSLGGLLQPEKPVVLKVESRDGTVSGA
Chain of Ubiquitin carboxyl-terminal hydrolase 1 (Homo sapiens) (O94782 whole entry, looked up): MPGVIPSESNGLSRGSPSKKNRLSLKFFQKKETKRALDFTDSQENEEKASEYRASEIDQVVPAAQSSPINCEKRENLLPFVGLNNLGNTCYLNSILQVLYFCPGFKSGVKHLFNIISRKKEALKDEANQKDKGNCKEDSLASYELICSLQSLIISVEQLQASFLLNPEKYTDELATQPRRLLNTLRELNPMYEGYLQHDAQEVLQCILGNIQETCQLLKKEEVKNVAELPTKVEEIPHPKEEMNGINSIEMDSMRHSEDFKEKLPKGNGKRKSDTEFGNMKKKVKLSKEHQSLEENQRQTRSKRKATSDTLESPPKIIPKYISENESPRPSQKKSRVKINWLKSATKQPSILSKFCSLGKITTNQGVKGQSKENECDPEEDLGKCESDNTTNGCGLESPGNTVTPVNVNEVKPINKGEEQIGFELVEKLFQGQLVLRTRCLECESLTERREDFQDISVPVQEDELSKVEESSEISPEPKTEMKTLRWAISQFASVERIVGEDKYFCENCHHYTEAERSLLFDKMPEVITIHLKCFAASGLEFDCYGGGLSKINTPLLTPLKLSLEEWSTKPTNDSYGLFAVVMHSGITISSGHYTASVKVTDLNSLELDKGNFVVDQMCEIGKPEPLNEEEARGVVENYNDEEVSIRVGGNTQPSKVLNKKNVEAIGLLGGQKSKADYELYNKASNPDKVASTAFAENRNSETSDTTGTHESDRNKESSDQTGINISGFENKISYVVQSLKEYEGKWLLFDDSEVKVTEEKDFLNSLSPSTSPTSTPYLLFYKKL
Chain of Rap guanine nucleotide exchange factor 3 (Homo sapiens) (O95398 whole entry, looked up): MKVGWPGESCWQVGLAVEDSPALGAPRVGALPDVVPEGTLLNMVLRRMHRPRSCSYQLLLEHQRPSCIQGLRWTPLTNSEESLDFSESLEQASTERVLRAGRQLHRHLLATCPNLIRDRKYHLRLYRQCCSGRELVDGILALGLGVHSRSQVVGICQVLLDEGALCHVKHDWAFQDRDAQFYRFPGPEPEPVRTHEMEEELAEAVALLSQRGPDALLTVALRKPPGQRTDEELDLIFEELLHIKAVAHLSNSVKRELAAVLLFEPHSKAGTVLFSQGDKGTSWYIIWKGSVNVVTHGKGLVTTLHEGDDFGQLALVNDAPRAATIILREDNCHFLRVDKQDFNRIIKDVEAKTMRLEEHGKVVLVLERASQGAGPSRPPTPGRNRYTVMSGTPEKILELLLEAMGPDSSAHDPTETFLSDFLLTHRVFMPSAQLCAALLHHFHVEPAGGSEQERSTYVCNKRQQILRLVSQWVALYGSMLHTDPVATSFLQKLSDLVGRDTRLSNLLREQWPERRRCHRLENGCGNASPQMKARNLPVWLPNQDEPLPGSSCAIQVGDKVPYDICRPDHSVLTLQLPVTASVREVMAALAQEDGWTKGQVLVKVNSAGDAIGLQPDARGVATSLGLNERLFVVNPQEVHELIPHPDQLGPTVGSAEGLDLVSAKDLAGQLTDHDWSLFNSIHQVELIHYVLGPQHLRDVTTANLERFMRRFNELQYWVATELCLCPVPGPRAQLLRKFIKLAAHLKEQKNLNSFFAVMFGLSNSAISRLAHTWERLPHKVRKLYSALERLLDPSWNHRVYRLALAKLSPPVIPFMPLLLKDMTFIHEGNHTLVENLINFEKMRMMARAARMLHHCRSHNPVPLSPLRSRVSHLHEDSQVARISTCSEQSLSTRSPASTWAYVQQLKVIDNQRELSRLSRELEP
Chain of Glucocorticoid receptor (Homo sapiens) (P04150 whole entry, looked up, the tested form may be a part): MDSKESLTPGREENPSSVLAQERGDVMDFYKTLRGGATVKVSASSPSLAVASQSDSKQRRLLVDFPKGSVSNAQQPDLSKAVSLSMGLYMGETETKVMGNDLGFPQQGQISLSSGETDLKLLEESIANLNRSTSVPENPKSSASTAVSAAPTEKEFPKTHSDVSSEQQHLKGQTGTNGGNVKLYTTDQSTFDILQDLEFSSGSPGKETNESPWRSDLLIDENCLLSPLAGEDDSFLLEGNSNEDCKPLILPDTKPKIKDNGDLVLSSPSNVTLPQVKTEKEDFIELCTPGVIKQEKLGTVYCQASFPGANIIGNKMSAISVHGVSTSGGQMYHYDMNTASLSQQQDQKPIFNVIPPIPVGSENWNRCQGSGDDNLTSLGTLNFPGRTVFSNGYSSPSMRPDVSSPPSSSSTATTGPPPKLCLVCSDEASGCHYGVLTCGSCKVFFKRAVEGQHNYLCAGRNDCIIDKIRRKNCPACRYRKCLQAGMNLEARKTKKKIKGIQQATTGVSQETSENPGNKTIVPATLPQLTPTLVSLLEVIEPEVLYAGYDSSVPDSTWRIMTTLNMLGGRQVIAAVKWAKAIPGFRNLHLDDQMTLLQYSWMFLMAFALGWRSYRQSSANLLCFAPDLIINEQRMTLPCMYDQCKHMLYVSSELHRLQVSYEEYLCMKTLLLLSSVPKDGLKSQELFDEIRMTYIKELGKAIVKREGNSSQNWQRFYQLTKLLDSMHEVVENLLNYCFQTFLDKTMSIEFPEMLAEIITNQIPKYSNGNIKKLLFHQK
Chain of DNA dC->dU-editing enzyme APOBEC-3G (Homo sapiens) (Q9HC16 whole entry, looked up): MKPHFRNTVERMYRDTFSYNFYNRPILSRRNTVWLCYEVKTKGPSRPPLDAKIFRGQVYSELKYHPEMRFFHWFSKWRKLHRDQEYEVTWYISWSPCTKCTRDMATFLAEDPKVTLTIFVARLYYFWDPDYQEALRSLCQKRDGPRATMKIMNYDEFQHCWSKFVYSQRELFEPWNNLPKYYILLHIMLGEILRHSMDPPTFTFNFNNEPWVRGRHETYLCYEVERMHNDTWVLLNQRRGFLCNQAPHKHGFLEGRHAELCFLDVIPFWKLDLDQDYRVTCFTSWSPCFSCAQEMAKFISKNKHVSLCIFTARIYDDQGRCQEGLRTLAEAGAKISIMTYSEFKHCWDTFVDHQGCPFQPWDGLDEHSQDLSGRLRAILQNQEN
Chain of Lysosomal acid glucosylceramidase (Homo sapiens) (P04062 whole entry, looked up): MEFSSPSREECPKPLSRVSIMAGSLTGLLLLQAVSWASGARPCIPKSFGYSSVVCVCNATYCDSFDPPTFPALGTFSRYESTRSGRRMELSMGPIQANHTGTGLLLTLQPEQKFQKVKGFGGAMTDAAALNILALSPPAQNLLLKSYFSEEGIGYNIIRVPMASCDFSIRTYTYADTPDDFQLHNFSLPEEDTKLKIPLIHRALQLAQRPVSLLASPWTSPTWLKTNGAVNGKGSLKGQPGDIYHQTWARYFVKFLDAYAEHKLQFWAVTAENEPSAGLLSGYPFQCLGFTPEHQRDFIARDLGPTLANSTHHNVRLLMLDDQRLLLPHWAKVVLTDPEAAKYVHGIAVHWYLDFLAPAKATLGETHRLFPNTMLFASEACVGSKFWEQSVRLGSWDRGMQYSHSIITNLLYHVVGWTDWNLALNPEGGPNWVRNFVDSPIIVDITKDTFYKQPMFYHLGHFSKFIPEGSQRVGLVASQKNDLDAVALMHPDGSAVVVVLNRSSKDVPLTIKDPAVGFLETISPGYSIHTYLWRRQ

`CC1(C)C=CC(=O)[C@]2(C)C1CC(=O)[C@]1(C)C2CC[C@@]2(C)C(c3ccoc3)OC(=O)C3OC321` (some centres not stated): the Potency in experiment [1] is 2 µM (active). Also, the Potency result in experiment [2], in [3], in experiment [5], in experiment [6], in experiment [7] and in experiment [8] was “inactive” in each case. For the same molecule, the Potency entry in experiment [9] is “inactive”. In experiment [4], the activity change, negative = inhibition was -11.5% (inactive). Moreover, the values for the max response in experiment [4] (setting [18]) and in experiment [4] (setting [19]) were -7.57% and -18.1%, respectively.

On to `CN(Cc1ccco1)c1nc(-c2cccc(C#N)c2)nc2ccccc12`, for which the Potency in experiment [10] was > 11.4 µM (inactive); in experiment [12], 0.1 µM (active); in [14] it was > 46 µM (inactive); in [15] it was > 46 µM (inactive). For the same molecule, the activity change, negative = inhibition in experiment [11] is 6.74% (inactive); in [4] it was 10.1% (inactive). For the same molecule, the activity, negative = inhibition in experiment [13] was 12.3% (inactive). For the same molecule, the Potency entry in experiment [2], in experiment [3], in experiment [6], in [7], in experiment [8] and in experiment [9] was “inactive” throughout. In addition, the molecule was classed as inactive in experiment [16]. For the same molecule, the max response stood at 1.16% in [4] (setting [18]) and 12.8% in experiment [4] (setting [19]).

For `N#C/C(=C\c1ccc(O)c(O)c1)C(=O)NCCCCc1ccccc1`, the Potency in experiment [14] was > 46 µM (inactive); in experiment [15], > 46 µM (inactive); in experiment [5], 35.5 µM (active); in [6], 15.7 µM (active). In addition, in [4], the activity change, negative = inhibition is -2.23% (inactive). In addition, the max response was found to be 21.1% in [4] (setting [18]) and 17.3% in experiment [4] (setting [19]). In addition, the molecule was classed as inactive in experiment [17]. For the same molecule, the Potency result in experiment [7] and in [8] was “inactive” in each case.

As to `O=C(O)c1cc(O)c2c(c1)C(=O)c1cc(O)cc(O)c1C2=O`, the Potency result in experiment [2], in experiment [3], in [7], in [8] and in experiment [9] was “inactive” in each case. Also, the activity change, negative = inhibition in experiment [4] is 8.22% (inactive). The max response in [4] (setting [18]) was determined as 22.4%; in [4] (setting [19]) it was 36.4%. In addition, in experiment [5], the Potency was 56.2 µM (active).

For the molecule `CC(=O)OC1CC2C(C)(C)CCC(=O)[C@@]2(C)C2CC[C@@]3(C)C(c4ccoc4)OC(=O)C4OC43[C@]12C` (some centres not stated), the Potency result in experiment [1], in [3], in experiment [5], in experiment [6], in experiment [7] and in experiment [8] was “inactive” in each case. Also, in [9], the Potency result is “inactive”. Also, the call in experiment [16] was inactive. Moreover, the activity change, negative = inhibition in [4] was 2.56% (inactive). In addition, the max response worked out at 0.203% in experiment [4] (setting [18]) and 3.26% in experiment [4] (setting [19]).

Consider `CC(=O)Oc1ccc2c(c1C(C)C)CCC1C(C)(C)CCC[C@@]21C` (some centres not stated), for which the Potency result in [2], in [3], in experiment [6], in experiment [7], in [8] and in [9] was “inactive” each time. Also, the molecule was classed as inactive in experiment [16]. Moreover, the activity change, negative = inhibition in experiment [4] was 2.03% (inactive). In addition, the max response is 13.7% in experiment [4] (setting [18]) and 20.3% in [4] (setting [19]).
